# Reference: the supplement of paper PMC10646978
# ± gives the standard deviation.
# How the values were obtained:
# Details in all cases: modulator concentration 10 µM
# [1] = test system: RAW-Dual (murine macrophage reporter line); experiment: NF-kB reporter (SEAP) activity fold change vs agonist alone; higher = enhanced NF-kB activity
# Summary of the method: (§1)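 RAW-Dual murine macrophage reporter cells were plated at 50 000 per well in 384-well plates, pin-transferred compound to 10 μM final, and pre-incubated for 1 hour at 37 °C before a PRR agonist was added and the cells incubated overnight. NF-κB activity was read from supernatant SEAP with QUANTI-Blue at 620 nm absorbance, and IRF activity from Lucia luciferase with QUANTI-Luc by luminescence. Each signal was expressed as fold change by dividing by the mean agonist-only control on the same plate. Two replicate plates were averaged, with errors obtained by propagation.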
# [2] = test system: RAW-Dual (murine macrophage reporter line); experiment: IRF reporter (Lucia luciferase) activity fold change vs agonist alone; higher = enhanced IRF activity
# Summary of the method: as §1
# [3] = test system: RAW-Dual (murine macrophage reporter line); experiment: viability score (confluency relative to resting cells, overnight) (fraction); higher = more viable, active = viable (0.7 or more)
# Summary of the method: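 RAW-Dual macrophages in 384-well plates were exposed overnight to compound at 10 μM final. Confluency was imaged with IncuCyte, and two confluency masks were generated with IncuCyte software over all imaged wells. The viability score is confluency expressed relative to resting cells. Compounds were called viable if both masks exceeded 70% of resting cells.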
# [4] = agonist: CpG ODN 1826 0.5 ug/mL
SMILES,"NF-kB reporter [1, 4]",NF-kB reporter ([1]; agonist: LPS 0.1 ug/mL),NF-kB reporter ([1]; agonist: MPLA […]),IRF reporter ([2]; agonist: 3'3'-cGAMP 10 ug/mL),IRF reporter ([2]; agonist: LPS 0.1 ug/mL),IRF reporter ([2]; agonist: MPLA […]),viability score [3]
CC1(C)CC(=O)C2=C(C1)OC(N)=C(C#N)C2c1ccccc1C(F)(F)F (stereo unspecified),1.01 ± 0.073,1.09 ± 0.074,1.06 ± 0.14,0.999 ± 0.059,1.22 ± 0.086,1.26 ± 0.29,0.994 (active)
Cc1ccc(NC(=O)c2ccccc2Oc2ccccc2)cc1,0.689 ± 0.055,1.1 ± 0.097,1.24 ± 0.059,0.881 ± 0.08,1.09 ± 0.14,1.76 ± 0.41,1 (active)
Cn1cnc2c(F)c(Nc3ccc(Br)cc3Cl)c(C(=O)NOCCO)cc21,0.288 ± 0.015,0.124 ± 0.0099,0.183 ± 0.013,0.852 ± 0.061,3.68 ± 0.24,2.42 ± 0.19,0.684 (inactive)
CSc1nnc2c(n1)[nH]c1c(C)cccc12,1.01 ± 0.082,0.931 ± 0.096,0.904 ± 0.098,0.989 ± 0.066,1.31 ± 0.25,1.42 ± 0.33,1.02 (active)
Clc1ccc(CN2CCN(c3ncnc4scc(-c5cccs5)c34)CC2)cc1,0.489 ± 0.028,1.28 ± 0.1,1.25 ± 0.074,1.16 ± 0.072,1.66 ± 0.12,1.51 ± 0.14,0.997 (active)
Br.COc1ccc2c3c1OC1CC(O)C=CC31CCN(C)C2 (stereo unspecified),1.06 ± 0.082,0.892 ± 0.095,1.04 ± 0.1,1 ± 0.04,1.34 ± 0.18,1.43 ± 0.27,0.999 (active)
COc1cc2c(cc1OC)C1Cc3ccc(OC)c(OC)c3CN1CC2 (stereo unspecified),0.932 ± 0.24,0.87 ± 0.044,0.949 ± 0.067,0.871 ± 0.052,1.09 ± 0.14,1.15 ± 0.17,1 (active)
CCCOc1cccc(C=C2N=C(c3ccc(Cl)c([N+](=O)[O-])c3)OC2=O)c1,0.993 ± 0.094,1.07 ± 0.072,0.912 ± 0.055,1.02 ± 0.041,1.55 ± 0.17,1.04 ± 0.15,1.01 (active)
COc1c(Cl)cc(C(=O)Nc2cccc(NC(=O)c3ccco3)c2)cc1Cl,1.15 ± 0.098,1.01 ± 0.056,0.682 ± 0.043,0.858 ± 0.022,1.1 ± 0.11,0.956 ± 0.29,1.01 (active)
O=C(Cc1ccc(F)cc1)NCC1CCCN1c1ccccc1 (stereo unspecified),1.21 ± 0.11,1.1 ± 0.083,1.09 ± 0.029,0.677 ± 0.043,1.12 ± 0.077,0.893 ± 0.13,0.992 (active)
Cc1cccc(C(=O)NC2CCC(F)(F)CC2)c1,1.07 ± 0.068,0.934 ± 0.082,1.03 ± 0.058,0.823 ± 0.034,1.1 ± 0.058,0.99 ± 0.2,1 (active)
COc1ccc(CCn2c(C)c(C)n3c4c(=O)n(CCC(C)C)c(=O)n(C)c4nc23)cc1OC,0.95 ± 0.07,1.01 ± 0.12,1.15 ± 0.14,1.03 ± 0.048,1.37 ± 0.24,1.57 ± 0.44,0.95 (active)
CN1CCN(C2=C(Cl)C(=O)N(c3cccc(Cl)c3)C2=O)CC1,1.09 ± 0.079,0.914 ± 0.099,1.01 ± 0.03,0.465 ± 0.022,0.972 ± 0.053,0.974 ± 0.096,0.993 (active)
